Compound activity (PubChem BioAssay)
MARV entry inh: Marburg virus entry inhibition; AID 720532; 6.5% of 18,000 active; Marburg virus pseudotype entry/binding inhibition, cell-based; Potency, µM (titrated, usually from 49.2 µM), for the others: at the highest dose activity change, negative = inhibition, usual class: inhibitors
LASV entry inh: inhibitors of Lassa virus binding or entry into cells; Lassa virus pseudotyped entry inhibition, cell-based qHTS; Potency, µM (highest dose often 49.2 µM), inactives show at the top dose activity change, negative = inhibition, most hits filed as inhibitors; 4.1% of 18,000 active; AID 720533
Starred values were filed as active, the others as inactive; ? = inconclusive; . = not tested or not shown; ! = not confirmed by another sample; [ ] = remark or other dose. Most compounds without a hit are left out; they make up all but 8.6% or so of the library. The call rests on the fitted dose curve; tested in HEK293 cells. On the % scale 0 is the no-effect control and ±100 the full control effect; potency means the concentration at half of the fitted maximal effect.

SMILES	MARV entry inh	LASV entry inh
COCOc1ccc(OC)cc1C(=O)C1O[C@H]1c1ccc(OC)c(Br)c1 (some centres undefined)	31.3%	?
C=C(C)C(O)C=Cc1ccc(C(F)(F)F)cc1 (centres undefined)	?	47.3%[8.59 µM]
CC(C)c1nc(CN(C)C(=O)N[C@H](C(=O)N[C@@H](Cc2ccccc2)C[C@H](O)[C@H](Cc2ccccc2)NC(=O)OCc2cncs2)C(C)C)cs1	?	7.08µM*!
COC(=O)C1(C(=O)OC)CC=CCc2ccccc2[C@H]1C[N+](=O)[O-]	3.3%[8.59 µM]	-7.8%[8.59 µM]
CC[N+](CC)(CC)CCOc1ccc(/C=C\c2ccccc2)cc1	?	20µM*
CCOC(=O)OC[C@H]1O[C@H](c2ccccc2)C=C[C@H]1OC(=O)OCC	42.4%[8.59 µM]	9.7%[8.59 µM]
NC(=O)C[C@H](NC(=O)Cc1ccc(O)cc1O)C(=O)O	11.4%	-4.2%
CSc1ccc2c(c1)C(N1CCN(C)CC1)Cc1ccccc1S2 (centres undefined)	6.31µM*	22.4µM*!
CCN(CC)CC1CCN(c2ncc3ncnc(Nc4ccc(F)c(Cl)c4)c3n2)CC1	3.55µM*	?
COc1ccc(CN2CCN(C(c3ccc(F)cc3)c3ccc(F)cc3)CC2)c(OC)c1OC	10µM*	22.4µM*
CC(C)(C)OC(=O)NCCCC1=CC2=CC(=O)C(C)(OC(=O)c3cccs3)C(=O)C2=CO1 (centres undefined)	6.9%	1.8%
COc1cccc(CN2CCCC(c3nc(C)ncc3-c3ccc(F)cc3)C2)c1OC (centres undefined)	?	-15.9%
COc1cc2c(cc1OC)-c1cc(=Nc3c(C)cc(C)cc3C)n(C)c(=O)n1CC2	12.6µM*	11.2µM*
COc1ccc(/C=C/c2cc(OC)cc(=O)o2)cc1	1.78µM*	8.91µM*
Cc1cc(=O)oc2cc(NC(=O)[C@H](CCCCN)NC(=O)[C@H](CC3CCCCC3)NC(=O)OCC3c4ccccc4-c4ccccc43)ccc12	10µM*	?
CCOC(=O)C1Oc2ccccc2C(c2ccc(F)cc2)=C1C(=O)OC (centres undefined)	?	-21.0%
COC(=O)C1CCN(Cc2ccc3c(c2)CN(C(=O)c2cc(C)on2)CCO3)CC1	-21.5%	0.1%
COC(=O)C1=C(C)NC(C)=C(C(=O)OCCN(C)Cc2ccccc2)[C@H]1c1cccc([N+](=O)[O-])c1	?	-5.9%[17.8 µM]
CC(=O)[C@@H]1CC[C@H]2[C@H]3CC[C@H]4C[C@@H](O)CC[C@]4(C)[C@@H]3C(=O)C[C@@]12C	11.0%[17.8 µM]	-8.3%[17.8 µM]
C[C@H]1[C@H]2CC[C@H]3[C@@H]4CC=C5C[C@@H](N(C)C)CC[C@]5(C)[C@H]4CC[C@]23CN1C	3.16µM*	-25.7%
C=C[C@]1(C)C[C@@H](OC(=O)CSC(C)(C)CNC(=O)[C@H](N)C(C)C)[C@]2(C)[C@H](C)CC[C@]3(CCC(=O)[C@H]32)[C@@H](C)[C@@H]1O	12.6µM*	0.1%
COC(=O)CCC(=O)OC1(C)C(=O)C=C2C=C(C3CC3)N(Cc3ccc4c(c3)OCO4)C=C2C1=O (centres undefined)	18.9%[8.59 µM]	-10.1%[8.59 µM]
CCCNCC(O)COc1ccccc1C(=O)CCc1ccccc1 (centres undefined)	7.08µM*	?
CC(C)C1C(=O)N(Cc2cn(CC3CCCCC3)nn2)CCS(=O)(=O)N1Cc1ccc(-c2ccc(F)nc2)cc1 (centres undefined)	?	19.9µM*
CC=COC(=O)N[C@@H](c1cccc(C)c1)[C@]1(C(=O)OCC)CCCC1=O	13.1%[8.59 µM]	-16.8%[8.59 µM]
SMILES	MARV entry inh	LASV entry inh
O[C@H]1C[C@H](c2ccc(Cl)cc2)N(Cc2cccs2)C[C@H]1n1cc(C2CC2)nn1	?	-5.0%
CN(C)CCc1cc2c(c3c1ccc1ccccc13)OCO2	12.6µM*	?
CCC(=O)O[C@]1(C(=O)CCl)[C@@H](C)C[C@H]2[C@@H]3CCC4=CC(=O)C=C[C@]4(C)[C@@]3(F)[C@@H](O)C[C@@]21C	?	-25.9%
NC(=O)c1ccc2c(-c3ccnc(NCCCO)n3)c(-c3ccc(F)cc3)nn2c1	?	-16.9%
O=C(Nc1ccc(S(=O)(=O)N2CCOCC2)cc1)c1cc(Cl)ccc1NS(=O)(=O)c1ccc(Cl)s1	13.3%	-14.2%
O=C(NCCc1nnc2n1CCN(Cc1c(F)cccc1F)CC2)c1ccco1	25.4%	-10.5%
COc1ccc(C[C@H](N)C(=O)N[C@H]2[C@@H](O)[C@H](n3cnc4c(N(C)C)ncnc43)O[C@@H]2CO)cc1	3.98µM*	4.47µM*
Oc1cccc(O)c1O	?	-7.9%
CC(C)C[C@H](NC(=O)[C@H](Cc1ccccc1)NC(=O)CNC(=O)[C@@H](COC(C)(C)C)NC(=O)[C@@H](N)Cc1ccc(O)cc1)C(=O)N[C@H](C(=O)O)[C@@H](C)OC(C)(C)C	14.0%	-14.3%
COc1cc2c(cc1OC)C(C)NCC2 (centres undefined)	0.7%	-8.0%
C[C@@H]1C=CCCO[C@]12C(=O)N(Cc1ccc(F)cc1)c1ccccc12	-0.1%[8.59 µM]	.
O=C(CC(=O)c1ccccc1)c1ccccc1	34.6%	59.2%
C[C@@H]1CNCCN1S(=O)(=O)c1cccc2cnccc12	-25.1%	4.6%
O=C(NC1CCN(Cc2ccccc2)CC1)c1ccc(I)cc1	5.5%	-3.6%
COc1cc2c(cc1OC)C(c1c[nH]c3ccccc13)NCC2 (centres undefined)	?	-4.8%
Oc1cccc[c]1[Hg][Cl]	?	1µM*
COc1cc(CC(=O)OCC2=C[C@H]3[C@@H]4C(C)(C)[C@]4(OC(C)=O)[C@H](OC(=O)Cc4ccccc4)[C@@H](C)[C@]3(O)[C@@H]3C=C(C)C(=O)[C@@]3(O)C2)ccc1O	?	12.6µM*
